Results on 5 compounds are retold here after PubChem BioAssay.

Molecules are shown by their SMILES. Records with an inconclusive call do not appear. Active and inactive are the calls of the source.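 The calls were made as follows, unless noted: active = binding below the plate cutoff, the plate median minus 3 SD, with a reading above zero; inconclusive = below the plate cutoff but reading exactly zero; inactive = the rest.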

The nature of assay [1]: rapamycin-like changes in RPL19A-GFP expression – cell-based, S. cerevisiae, multiplex flow cytometry, primary screen (AID 1862; in the data active = percent of DMSO control GFP below about 86%;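 also: lower values mimic rapamycin by blocking the RPL19A rise seen in DMSO cells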). As to conditions: S. cerevisiae RPL19A-GFP strain, flow cytometry fluorescence, 3 h; at 10 µM; stronger effect = lower value. On the technique in general: In flow cytometry, cells or beads pass a laser one at a time.
Assay [2] can be described thus: TOR pathway GLN3 branch reporter MEP2-GFP changes – S. cerevisiae, multiplex flow cytometry, primary screen (AID 1867;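 active = GFP response, as percent of the DMSO control, above the screen-wide mean plus 3 SD, about 139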;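 also: median GFP channel fluorescence of barcode-gated MEP2-GFP cells measured by flow cytometry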). As to conditions: S. cerevisiae MEP2-GFP strain, 3 h, at 10 µM, stronger effect = higher value, 100% means same as DMSO wells.
Assay [3] in a line: TOR pathway RTG branch CIT2 reporter changes – S. cerevisiae, GFP fusion, multiplex flow cytometry, primary screen (AID 1870;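 active = percent response above a set limit, the screen-wide mean plus 3 SD, cut at about 130% in these data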;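 also: barcoded CIT2-GFP strain pooled with four other GFP strains with rapamycin as positive control; median GFP fluorescence per well over plate mean of DMSO wells so 100% = DMSO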). The settings on record: S. cerevisiae CIT2-GFP expression, 3 h, at 10 µM, stronger effect = higher value.
The nature of assay [4]: TOR pathway LAP4-GFP level changes – S. cerevisiae, multiplex flow cytometry, primary screen (AID 1873;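 active = GFP signal, as percent of the solvent control, above the screen mean plus 3 SD, about 149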). The settings on record: S. cerevisiae LAP4-GFP expression, 3 h, at 10 µM, stronger effect = higher value.
Assay [5] can be described thus: yeast AGP1-GFP level changes, GLN3 branch – cell-based, multiplex flow cytometry, S. cerevisiae, primary screen (AID 1887;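 active = GFP signal above the screen-wide mean plus 3 SD, that is over about 124.5% of the solvent control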;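 also: AGP1-GFP fusion strain of S. cerevisiae within a five-strain barcoded multiplex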). As to conditions: 3 h, at 10 µM, stronger effect = higher value.
Assay [6] can be described thus: reduced mouse 2C T cell binding to pMHC/ICAM-1 vesicles – MLPCN validation set, flow cytometry, LFA-1/ICAM-1 modulator project, pilot screen (AID 2523;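 active = response below a set limit, under 55% cells CD8-positive and vesicle-bound, and CD8 cells' 90th-percentile brightness under 279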;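 as to vesicle binding response: mean PE anti-B7-1 fluorescence of CD8+ cells relative to row control; 100% = QL9-loaded vesicles with DMSO vehicle in the same plate row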). The settings on record: 2C mouse CD8+ T cells, at 7 µM, stronger effect = lower value; double positive events: measured here: CD8+/vesicle+ event percentage.
Assay [7] concerns the target Integrin beta-1 (Homo sapiens) + Integrin alpha-4 (Homo sapiens) (UniProt P13612+P05556). Description: alpha4beta1 integrin LIBS antibody binding reduction – U937 cells, HUTS-21 mAb, flow cytometry, validation set, VLA-4 allosteric modulator project, pilot screen (AID 2674;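 active = inhibition above 50%, about 3 SD of the validation set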;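 also: antibody binding induced by the VLA-4 ligand LDV present at three times its Kd; 0% = LDV ligand with antibody and no compound and 100% = antibody without LDV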). The settings on record: HUTS-21 LIBS mAb binding, at 6.7 µM, stronger effect = higher value, binding induced by LDV ligand.

Assay [8] can be described thus: calorie-restriction mimetic ROS inhibitors, yeast – validation compound set, pilot screen (AID 2706;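 active = superoxide response below 65% of plate, a cut near 3 SD across the whole screen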;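 also: yeast exposed to compound for one week at 30 degrees C before staining; 100% = mean of all compound wells on the same plate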). The settings on record: S. cerevisiae aging, superoxide DHE fluorescence; at 10 µM, stronger effect = lower value.
The target of assay [9] is Beta-adrenergic receptor kinase 1 (Homo sapiens) (UniProt P25098). Description: GRK2 binders displacing RNA aptamer, biochemical, validation, human GRK2, bead flow cytometry (AID 488806;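 active = aptamer binding inhibition above 30%, about 3 SD of noise from non-fluorescent compounds; inactive = inhibition at or below 30%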). As to conditions: bead-bound GRK2, FAM-aptamer displacement, at 10 µM, stronger effect = higher value.
Sequence of Beta-adrenergic receptor kinase 1 (Homo sapiens) (P25098 whole entry, looked up): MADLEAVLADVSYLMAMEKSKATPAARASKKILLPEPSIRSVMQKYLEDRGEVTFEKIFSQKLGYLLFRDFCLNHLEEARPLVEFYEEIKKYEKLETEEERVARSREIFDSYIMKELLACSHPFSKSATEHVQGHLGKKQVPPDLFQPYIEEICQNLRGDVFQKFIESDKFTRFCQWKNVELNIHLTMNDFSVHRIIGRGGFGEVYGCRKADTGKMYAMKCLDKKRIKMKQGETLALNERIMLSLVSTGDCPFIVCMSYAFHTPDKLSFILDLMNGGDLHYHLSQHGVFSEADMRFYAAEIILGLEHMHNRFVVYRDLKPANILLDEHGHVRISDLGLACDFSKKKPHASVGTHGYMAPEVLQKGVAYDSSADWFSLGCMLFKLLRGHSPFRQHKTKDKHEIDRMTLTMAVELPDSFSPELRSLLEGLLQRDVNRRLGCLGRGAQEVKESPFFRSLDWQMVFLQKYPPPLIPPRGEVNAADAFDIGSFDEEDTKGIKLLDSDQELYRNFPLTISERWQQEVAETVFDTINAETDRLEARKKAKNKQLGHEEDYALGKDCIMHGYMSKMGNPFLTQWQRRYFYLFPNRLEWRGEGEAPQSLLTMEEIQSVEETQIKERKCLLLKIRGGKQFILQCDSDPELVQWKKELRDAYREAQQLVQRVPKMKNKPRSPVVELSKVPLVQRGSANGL
For assay [10], the target named is AP-2 complex subunit beta (Homo sapiens) (UniProt P63010). Description: beta-arrestin/AP2 interaction blockers – biochemical, validation set, GST-AP2 beads, flow cytometry, pilot screen (AID 504541;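 active = inhibition above 54%, about 3 SD of non-fluorescent compounds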;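 also: AP2 carries R879A mutation and is captured from E. coli lysate; bead-bound FITC arrestin peptide fluorescence measuring arrestin peptide binding to AP2; 0% = DMSO wells and 100% = excess unlabeled arrestin peptide control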). As to conditions: FITC arrestin peptide, at 10 µM, stronger effect = higher value, AP2 beta2 appendage fragment, R879A mutant.
Sequence of AP-2 complex subunit beta (Homo sapiens) (P63010 whole entry, looked up, the tested form may be a part, one chain of several): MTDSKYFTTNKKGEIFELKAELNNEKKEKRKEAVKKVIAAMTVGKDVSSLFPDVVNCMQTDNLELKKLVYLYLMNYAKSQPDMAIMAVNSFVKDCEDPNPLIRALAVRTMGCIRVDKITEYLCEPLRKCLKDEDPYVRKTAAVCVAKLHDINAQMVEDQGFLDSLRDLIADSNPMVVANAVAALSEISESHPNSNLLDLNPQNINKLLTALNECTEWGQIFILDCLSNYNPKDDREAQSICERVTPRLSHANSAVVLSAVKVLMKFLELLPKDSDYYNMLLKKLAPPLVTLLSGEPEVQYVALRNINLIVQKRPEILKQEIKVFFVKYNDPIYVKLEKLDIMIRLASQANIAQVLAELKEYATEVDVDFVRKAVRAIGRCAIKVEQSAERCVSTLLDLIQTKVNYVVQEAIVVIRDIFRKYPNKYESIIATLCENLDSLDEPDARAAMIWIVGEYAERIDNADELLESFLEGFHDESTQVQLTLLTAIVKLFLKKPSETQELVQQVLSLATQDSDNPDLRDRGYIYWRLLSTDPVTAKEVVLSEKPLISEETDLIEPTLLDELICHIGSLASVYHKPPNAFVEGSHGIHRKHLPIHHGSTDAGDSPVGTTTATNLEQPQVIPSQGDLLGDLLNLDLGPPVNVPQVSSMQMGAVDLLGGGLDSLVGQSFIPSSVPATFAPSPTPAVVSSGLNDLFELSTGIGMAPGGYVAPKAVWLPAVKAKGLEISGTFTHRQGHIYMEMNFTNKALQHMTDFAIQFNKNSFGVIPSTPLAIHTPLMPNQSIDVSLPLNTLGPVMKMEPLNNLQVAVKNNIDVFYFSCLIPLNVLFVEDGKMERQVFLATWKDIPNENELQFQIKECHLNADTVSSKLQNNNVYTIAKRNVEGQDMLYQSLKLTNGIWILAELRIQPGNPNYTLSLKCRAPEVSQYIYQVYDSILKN
The nature of assay [11]: cytosolic pH regulators acting via V-ATPase – S. cerevisiae, pHLuorin, HTS validation (AID 504600; in the data active = response above about 15%;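 also: plate controls were DMSO for no effect and reference compound for full effect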). As to conditions: V-ATPase proton transport, at 10 µM, stronger effect = higher value.
The subject of assay [12] is anti-desmoglein-3 scFv antibody binding to human DSG3. Description: blockers of pathogenic pemphigus antibody–desmoglein-3 binding – biochemical, validation compound set, bead-based, flow cytometry, pilot screen (AID 588368).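 Also: signal is the median channel fluorescence of bead-bound GFP antibody.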 The settings on record: Protein G beads, DSG3-Fc, scFv-GFP binding, at 10 µM, stronger effect = lower value.
The nature of assay [13]: Nile Red efflux blockade in pump-expressing yeast – validation compound set, multiplex, phenotypic, pilot screen (AID 588506;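 active = efflux inhibition above 0.42, the validation set average plus 4 SD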;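 also: Nile Red retained in cells so higher fluorescence means more efflux inhibition; 0 = negative control wells and 1 = enniatin B 25 µM full block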). As to conditions: S. cerevisiae pump-expressing triplex, Nile Red efflux flow cytometry; at 10 µM; stronger effect = higher value; the pumps come from Candida albicans.
Assay [14] deals with ATP-binding cassette sub-family B member 6 (Homo sapiens) (UniProt Q9NP58). Description: blockers of ABCB6-driven porphyrin uptake – K562-ABCB6 cells, flow cytometry, validation set, pilot screen (AID 588550;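 active = inhibition above the screen-wide mean plus 3 SD, about 51%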;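 also: 0% = DMSO wells and 100% = benzethonium chloride 70 µM positive control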). The settings on record: K562-ABCB6 porphyrin accumulation, 1 h, at 10 µM, stronger effect = higher value.
Sequence of ATP-binding cassette sub-family B member 6 (Homo sapiens) (Q9NP58 whole entry, looked up): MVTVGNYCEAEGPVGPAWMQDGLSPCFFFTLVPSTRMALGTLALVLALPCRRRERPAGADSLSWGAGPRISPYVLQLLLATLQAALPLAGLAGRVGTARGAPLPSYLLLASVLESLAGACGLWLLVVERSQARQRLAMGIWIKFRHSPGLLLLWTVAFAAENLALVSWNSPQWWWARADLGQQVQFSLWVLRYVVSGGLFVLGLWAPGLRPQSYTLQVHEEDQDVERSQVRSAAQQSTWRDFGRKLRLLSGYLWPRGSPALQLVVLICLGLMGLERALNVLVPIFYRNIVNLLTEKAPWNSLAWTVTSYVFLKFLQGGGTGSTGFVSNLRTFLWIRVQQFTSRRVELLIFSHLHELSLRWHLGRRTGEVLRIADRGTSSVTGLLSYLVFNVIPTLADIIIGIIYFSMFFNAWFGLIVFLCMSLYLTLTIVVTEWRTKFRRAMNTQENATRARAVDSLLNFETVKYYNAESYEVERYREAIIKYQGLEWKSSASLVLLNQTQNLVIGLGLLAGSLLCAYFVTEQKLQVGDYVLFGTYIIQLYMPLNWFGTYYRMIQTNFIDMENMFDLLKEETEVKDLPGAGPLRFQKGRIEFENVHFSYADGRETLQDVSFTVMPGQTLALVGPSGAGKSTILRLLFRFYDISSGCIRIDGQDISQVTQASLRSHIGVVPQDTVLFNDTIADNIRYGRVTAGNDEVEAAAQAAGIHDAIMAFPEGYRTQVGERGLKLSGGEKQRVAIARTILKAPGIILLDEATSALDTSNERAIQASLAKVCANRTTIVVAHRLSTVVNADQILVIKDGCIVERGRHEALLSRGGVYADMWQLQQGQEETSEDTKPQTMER
Assay [15] is described as follows: AML differentiation inducers, ER-HoxA9 marrow cells – cell-based, GFP/MAC1 double positive, flow cytometry, validation set, primary screen (AID 588685;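 active = differentiation response of at least 50%, scaled between solvent and reference control, from cells with both markers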;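 also: compound exposure lasts four days before antibody staining and flow analysis; 0% = DMSO wells and 100% = 5 µM fulvestrant positive control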). As to conditions: stronger effect = higher value, normalized: vehicle 0, fulvestrant 100.

Sequence of Integrin beta-1 (Homo sapiens) + Integrin alpha-4 (Homo sapiens) (P05556 whole entry, looked up): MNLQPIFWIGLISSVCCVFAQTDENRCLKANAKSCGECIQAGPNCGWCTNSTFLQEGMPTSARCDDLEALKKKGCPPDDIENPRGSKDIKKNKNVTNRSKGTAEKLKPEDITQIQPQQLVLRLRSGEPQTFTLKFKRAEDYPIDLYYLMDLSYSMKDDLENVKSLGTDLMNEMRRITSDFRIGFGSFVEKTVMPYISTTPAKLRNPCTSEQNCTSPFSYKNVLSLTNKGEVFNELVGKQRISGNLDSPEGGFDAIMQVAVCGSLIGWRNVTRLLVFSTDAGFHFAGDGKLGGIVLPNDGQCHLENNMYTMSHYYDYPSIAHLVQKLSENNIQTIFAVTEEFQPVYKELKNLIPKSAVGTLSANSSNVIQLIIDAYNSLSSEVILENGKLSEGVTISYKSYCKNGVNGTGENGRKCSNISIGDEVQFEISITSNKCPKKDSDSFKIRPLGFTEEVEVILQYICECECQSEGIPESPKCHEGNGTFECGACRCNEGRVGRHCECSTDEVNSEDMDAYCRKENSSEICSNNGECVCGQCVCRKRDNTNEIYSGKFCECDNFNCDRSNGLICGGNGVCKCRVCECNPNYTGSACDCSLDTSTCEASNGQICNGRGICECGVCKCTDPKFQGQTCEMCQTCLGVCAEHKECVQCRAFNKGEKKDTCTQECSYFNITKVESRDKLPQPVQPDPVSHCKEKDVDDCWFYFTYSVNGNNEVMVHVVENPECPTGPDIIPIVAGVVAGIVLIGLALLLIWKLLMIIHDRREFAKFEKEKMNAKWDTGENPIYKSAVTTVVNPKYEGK
Sequence of Integrin beta-1 (Homo sapiens) + Integrin alpha-4 (Homo sapiens) (P13612 whole entry, looked up): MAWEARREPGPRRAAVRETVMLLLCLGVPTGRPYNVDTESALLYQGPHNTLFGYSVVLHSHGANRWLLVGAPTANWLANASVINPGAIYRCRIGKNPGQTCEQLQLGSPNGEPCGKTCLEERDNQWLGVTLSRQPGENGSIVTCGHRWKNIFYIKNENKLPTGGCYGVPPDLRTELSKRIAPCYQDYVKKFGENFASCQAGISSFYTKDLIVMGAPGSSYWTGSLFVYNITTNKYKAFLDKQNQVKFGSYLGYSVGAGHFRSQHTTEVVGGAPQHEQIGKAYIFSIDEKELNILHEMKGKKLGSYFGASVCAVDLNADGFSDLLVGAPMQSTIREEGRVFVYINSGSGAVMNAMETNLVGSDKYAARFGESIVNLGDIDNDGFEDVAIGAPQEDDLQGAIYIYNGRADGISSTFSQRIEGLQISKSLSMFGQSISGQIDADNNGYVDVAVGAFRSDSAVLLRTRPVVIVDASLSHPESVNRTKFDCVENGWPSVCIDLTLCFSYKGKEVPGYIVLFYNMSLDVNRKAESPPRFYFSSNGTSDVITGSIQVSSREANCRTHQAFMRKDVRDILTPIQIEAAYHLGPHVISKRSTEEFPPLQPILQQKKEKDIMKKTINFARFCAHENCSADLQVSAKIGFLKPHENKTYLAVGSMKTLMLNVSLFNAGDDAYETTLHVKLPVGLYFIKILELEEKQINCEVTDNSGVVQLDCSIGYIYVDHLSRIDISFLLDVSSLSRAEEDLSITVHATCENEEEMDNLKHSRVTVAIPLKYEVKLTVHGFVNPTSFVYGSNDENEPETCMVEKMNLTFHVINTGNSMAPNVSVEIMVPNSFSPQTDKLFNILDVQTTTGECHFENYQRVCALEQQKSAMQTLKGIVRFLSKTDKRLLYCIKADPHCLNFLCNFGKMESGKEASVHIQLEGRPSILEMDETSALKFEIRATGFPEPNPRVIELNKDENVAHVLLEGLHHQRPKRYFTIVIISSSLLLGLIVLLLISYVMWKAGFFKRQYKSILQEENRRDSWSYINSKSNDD

Consider `COc1cc2c(cc1OC)-c1cc(OCc3ccccc3Cl)nc(=O)n1CC2`, for which the percent of DMSO control GFP in assay [1] was 98.8% (inactive). For the same compound, the results for the GFP response vs DMSO in assay [2] and in assay [4] were 98.9% (inactive) and 99.4% (inactive), respectively. Moreover, the percent response of DMSO control in [3] is 101% (inactive). Moreover, in [5], the GFP response, % of DMSO is 97.5% (inactive). Besides, in assay [6], the double positive events came to 57.7%. Also, the vesicle binding response in assay [6] is 172% (inactive). Moreover, the values for the inhibition in [7], in assay [10] and in assay [14] were 9.09% (inactive), 4.7% (inactive) and 4% (inactive), respectively. Besides, the superoxide response (% of plate) in assay [8] was 97.5% (inactive). The aptamer binding inhibition in assay [9] was 4% (inactive). Besides, the response in [11] is -7% (inactive). In assay [12], the binding (% of control) was 99.8% (inactive). For the same compound, the efflux inhibition (fraction of control) in assay [13] was 0.06 (inactive). Moreover, the differentiation response in assay [15] is -18% (inactive).

Regarding `Cn1c(=O)c2c(ncn2CC(O)CO)n(C)c1=O` (stereo not given), the percent of DMSO control GFP in assay [1] was 100% (inactive). Also, the GFP response vs DMSO was 99.9% (inactive) in assay [2] and 104% (inactive) in assay [4]. The percent response of DMSO control in [3] is 93.9% (inactive). The GFP response, % of DMSO in [5] is 99.4% (inactive). The compound further registered a double positive events in assay [6] of 53.8%. In assay [6], the vesicle binding response is 114% (inactive). Further, the inhibition in [7] is 11.9% (inactive); in assay [10] it was -7.53% (inactive); in [14], 9% (inactive). The superoxide response (% of plate) in assay [8] was 93.5% (inactive). Further, the aptamer binding inhibition in assay [9] was 2% (inactive). The response in assay [11] is -0.09% (inactive). The binding (% of control) in [12] was 81.7% (inactive). Besides, the efflux inhibition (fraction of control) in assay [13] is 0.22 (inactive). In assay [15], the differentiation response is -8.27% (inactive).

`N/C(=N\OS(=O)(=O)c1ccc2ccccc2c1)c1cccnc1`: the percent of DMSO control GFP in assay [1] is 103% (inactive). In addition, the GFP response vs DMSO in [2] is 104% (inactive); in assay [4] it was 99.4% (inactive). In assay [3], the percent response of DMSO control is 95.9% (inactive). For the same compound, the GFP response, % of DMSO in [5] is 97.5% (inactive). The compound also yielded a double positive events in assay [6] of 61.4%. Besides, the vesicle binding response in assay [6] is 133% (inactive). For the same compound, the inhibition is 2.56% (inactive) in [7], 45.4% (inactive) in [10] and 6% (inactive) in [14]. The superoxide response (% of plate) in [8] is 96.2% (inactive). Further, the aptamer binding inhibition in assay [9] was 2% (inactive). Moreover, in [11], the response was -4.42% (inactive). In addition, the binding (% of control) in [12] was 108% (inactive). Further, in [13], the efflux inhibition (fraction of control) is 0.29 (inactive). For the same compound, the differentiation response in assay [15] was -13.1% (inactive).

Consider `COC1=CC(=O)CC(C)C12Oc1c(Cl)c(OC)cc(OC)c1C2=O` (stereo not given), for which, in [1], the percent of DMSO control GFP is 105% (inactive). Also, the GFP response vs DMSO in assay [2] is 99.9% (inactive); in assay [4], 103% (inactive). Moreover, the percent response of DMSO control in assay [3] was 107% (inactive). The GFP response, % of DMSO in assay [5] was 98.7% (inactive). Further, in [6], the double positive events came to 42.3%. In addition, the vesicle binding response in assay [6] was 131% (inactive). In addition, the values for the inhibition in assay [7], in assay [10] and in [14] were 8.15% (inactive), 14.5% (inactive) and 8% (inactive), respectively. The superoxide response (% of plate) in assay [8] is 97.4% (inactive). The aptamer binding inhibition in [9] is -1% (inactive). In addition, the response in assay [11] is 0.18% (inactive). In addition, the binding (% of control) in assay [12] is 95.9% (inactive). In [13], the efflux inhibition (fraction of control) was -0.09 (inactive). In addition, the differentiation response in [15] was -14.7% (inactive).

Turning to `O=C1N=c2ccccc2=C1c1[nH]c(=S)[nH]c1O`, the percent of DMSO control GFP in assay [1] is 98.8% (inactive). Also, the GFP response vs DMSO is 96.9% (inactive) in assay [2] and 81.3% (inactive) in assay [4]. Besides, in assay [3], the percent response of DMSO control is 106% (inactive). For the same compound, the GFP response, % of DMSO in assay [5] is 99.6% (inactive). In [6], this compound gave a double positive events of 56.8%. The vesicle binding response in assay [6] was 181% (inactive). The figures for the inhibition in assay [7], in [10] and in assay [14] were 2.56% (inactive), 2.65% (inactive) and 8% (inactive), respectively. Moreover, the superoxide response (% of plate) in assay [8] was 98.7% (inactive). Moreover, in [9], the aptamer binding inhibition was -2% (inactive). Besides, in [11], the response was 3.63% (inactive). Further, the binding (% of control) in [12] was 98% (inactive). For the same compound, in assay [13], the efflux inhibition (fraction of control) is -0.12 (inactive). In assay [15], the differentiation response was -19.6% (inactive).

The inhibition is the change of the read-out against control, counted positive when it falls.
